RGS12 GoLoco inh: inhibitors of human Gai1-RGS12 GoLoco interaction (red fluorophore); Potency, µM (doses to about 61.6 µM), for inactives: at the top dose activity, negative = inhibition, most hits filed as inhibitors; Gai1:RGS12 GoLoco peptide FP, rhodamine, 10 min; P63096; 230,000 tested, 0.44% active; active = well fitted inhibition curve with a large enough effect, not every such curve was filed as active; inactive = no such curve, though single readings can be large or run the other way; note: potency is the fitted concentration of half-maximal effect; % is set by controls: 0 for no effect and ±100 for the full control effect; nearly all actives have a fitted effect of over 30% in size
Target sequence (P63096 whole entry, looked up): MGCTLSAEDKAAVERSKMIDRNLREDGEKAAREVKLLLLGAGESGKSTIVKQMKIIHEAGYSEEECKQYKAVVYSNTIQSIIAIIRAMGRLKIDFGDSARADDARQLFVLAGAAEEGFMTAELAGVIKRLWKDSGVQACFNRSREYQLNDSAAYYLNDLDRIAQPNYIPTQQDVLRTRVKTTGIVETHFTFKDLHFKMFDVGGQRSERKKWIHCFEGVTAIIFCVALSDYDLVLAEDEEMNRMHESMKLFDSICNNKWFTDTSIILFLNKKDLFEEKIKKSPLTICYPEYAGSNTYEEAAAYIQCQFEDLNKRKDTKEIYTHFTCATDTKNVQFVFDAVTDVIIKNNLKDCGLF
Menin-MLL FL inh: displaces fluorescein MLL peptide from human menin | Fluorescence polarization, fluorescein-MLL peptide displacement from menin | 290,000 tested, under 10 active | FP activity change, % at 61.4 µM; active = well fitted curve in the direction sought with a large enough effect in the polarisation, not every such curve was filed as active; inconclusive = small, poorly fitted or top-dose-only effect, or effect the other way, or a change in a side signal; inactive = no such curve, though single readings can be large or run the other way; the % refers to the polarisation; note: % of control where 0% means no effect
Menin MLL FP TR: inhibitors of human menin-MLL interaction, mutant MLL peptide; O00255; Menin + Texas Red MLL mutant peptide, fluorescence polarization; Potency, µM (series often up to 61.6 µM), for inactives: at the top dose FP activity change, negative = inhibition, most hits filed as inhibitors; 270,000 tested, 0.23% active; AID 1768; active = well fitted inhibition curve with a large enough effect in the polarisation, with a control signal flat, not every such curve was filed as active; inconclusive = small, poorly fitted or top-dose-only effect, or effect the other way, or a change in a side signal; inactive = no such curve, though single readings can be large or run the other way; the % refers to the polarisation; note: potency is the fitted concentration of half-maximal effect; % of control where 0% means no effect
CXXC DNA block: MLL CXXC-DNA interaction inhibition; Q03164; MLL-CXXC / FITC-HOXA9 DNA fluorescence polarization; Potency, µM (titrated, usually from 115 µM), inactives show top-dose activity change, negative = inhibition, usual class: inhibitors; 290,000 tested, 0.037% active; active = well fitted inhibition curve with a large enough effect in the polarisation, with a control signal flat, not every such curve was filed as active; inconclusive = small, poorly fitted or top-dose-only effect, or effect the other way, or a change in a side signal; inactive = no such curve, though single readings can be large or run the other way; the % refers to the polarisation; note: potency is the fitted concentration of half-maximal effect
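Fluorescence polarization: 7 uM MLL-CXXC (stock) preincubated 5 min with compounds, then 50 nM fluorescein-HOX-A9 DNA (stock) added; 30 min ambient. Buffer 50 mM Tris-HCl pH 7.5, 50 mM NaCl, 1 mM DTT, 0.05% BSA.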
MLL CXXC FP-Fl: inhibitors of human MLL CXXC domain-DNA interaction. shares compounds with CXXC DNA block. 200 tested, 70% active. MLL CXXC-DNA binding, fluorescein FP. Potency, µM (series often up to 345 µM), for the others: top-dose activity change, negative = inhibition, hits mostly inhibitors; note: potency is the fitted concentration of half-maximal effect; nearly all actives have a fitted effect of over 80% in size
MLL CXXC FP-TR: disrupts human MLL CXXC domain binding to DNA, Texas Red. 200 tested, 40% active. AID 624161. Potency, µM (titrated, usually from 345 µM), inactives show at the highest dose activity change, negative = inhibition, actives largely listed as inhibitors. shares compounds with CXXC DNA block. MLL CXXC-DNA binding, Texas Red fluorescence polarization; note: potency is the fitted concentration of half-maximal effect; % is set by controls: 0 for no effect and ±100 for the full control effect; nearly all actives have a fitted effect of over 75% in size
MLL CXXC TRF: disrupts human MLL CXXC domain binding to DNA by HTRF; MLL CXXC-DNA binding, HTRF, biochemical; 210 tested, 30% active; shares compounds with CXXC DNA block; AID 624162; Potency, µM (top dose mostly 172 µM), without a hit: at the highest dose activity change, negative = inhibition, most hits filed as inhibitors; note: % is set by controls: 0 for no effect and ±100 for the full control effect; nearly all actives have a fitted effect of over 80% in size
Starred values were filed as active, the others as inactive; ? = inconclusive; . = no result shown; [ ] = dose if it differs, or a comment. The entries come from a sample that favours hits as a whole. Unless noted, calls come from the whole dose curve; as a rule, active = well fitted inhibition curve with a large enough effect; inconclusive = small, poorly fitted or top-dose-only effect; inactive = no such curve, though single readings can be large or run the other way.

SMILES	RGS12 GoLoco inh	Menin-MLL FL inh	Menin MLL FP TR	CXXC DNA block	MLL CXXC FP-Fl	MLL CXXC FP-TR	MLL CXXC TRF
CC(C)C(=O)Nc1c(-c2ccc(Cl)cc2)c(=O)c2ccccc2n1C	.	2	23%	?	?	-4%	0%
C=C1CCN(C(CC(C)C)C(=O)NCc2ccc(Cl)cc2)S(=O)(=O)c2ccccc21 (configuration not stated)	.	-2	8%	.	.	.	.
COCCCNC(=S)NNC(=O)c1cc(Cl)c(O)c(Cl)c1	-2%	-1	.	?	.	.	0%
CC(C)OC(=O)CC(=O)c1sc2nc3c(cc2c1N)CN(C)CC3	45%	?	-15%	13µM*	45µM*	?	?
CN(Cc1ccccc1)C1=CC(=[N+]2CCCCC2)CC(C)(C)C1	-51%	4	.	-5%	.	.	.
Cc1cccc(Nc2ccc3nonc3c2[N+](=O)[O-])c1C	.	-4	?	0%	.	.	.
COCCCNc1c2c3c(cccc3[nH]c1=O)C(=O)c1ccccc1-2	4.5µM*	?	32µM*	?	0.56µM*	63µM*	25%
CO[C@H]1COC(=O)[C@H]2CCCN2C(=O)[C@@H](C)COC(=O)C/C=C\[C@@H]1C	.	-4[11.7 µM]	-2%[11.7 µM]	.	.	.	.
CCOc1ccc(C2OC34CCCCC3C(C#N)(C#N)C2(C#N)C(=N)O4)cc1OC (configuration not stated)	1.4µM*	?	.	25µM*	18µM*	36µM*	14%
O=C(O)CCc1c(C(=O)O)[nH]c2cc(Cl)cc(Cl)c12	.	0	20%	.	.	.	.
O=C1/C(=N\S(=O)(=O)c2cccs2)C([n+]2ccc(CCCc3ccccc3)cc2)=C([O-])c2ccccc21	-44%	-19	.	-29%	.	.	.
Cc1ccc(CSCC(=O)N/N=C/c2ccc(OCC(=O)Nc3ccc(C)cc3)cc2)cc1	76%	1	5%	33%	.	.	.
CC[C@@]1(O)C(=O)OCc2c1cc1n(c2=O)Cc2cc3c(CN(C)C)c(O)ccc3nc2-1	3%[14.2 µM]	?	-1%	45µM*	32µM*	-5%	10%
CC1(C)CC(=O)C(C(C2=C(O)CC(C)(C)CC2=O)c2ccc(O)c([N+](=O)[O-])c2)=C(O)C1	-2%	-2	10%	28µM*	18µM*	63µM*	7.7µM*
COC(=O)c1c(C)[nH]c(C)c1-c1ccc(C)cc1	3%	5	-1%	?	18µM*	?	-8%
CNC(=O)c1cc(Nc2nnc(-c3ccc(C)c(S(N)(=O)=O)c3)c3ccccc23)ccc1OC	.	0	5%	?	142µM*	14%	12%
O=C(Nc1cccc(C(F)(F)F)c1)C1CCCN(c2ncccn2)C1 (configuration not stated)	2%	0	-5%	22%	.	.	.
CCC(C)c1ccc(NC(=O)Nc2cccnc2)cc1 (configuration not stated)	.	-6	?	?	-7%	?	1%
CC(C)(C)OC(=O)[C@H](C1N[C@@H](C(=O)O)C(C)(C)S1)N1C(=O)c2ccccc2C1=O (some centres not stated)	0%[14.2 µM]	.	.	.	.	.	.
N#C/C(=C\c1cccs1)C(=O)c1ccccc1	23%	1	.	?	3%	113µM*	-14%
Cc1cc(-c2ccc(N=Nc3c(S(=O)(=O)O)cc4cc(S(=O)(=O)O)cc(N)c4c3O)c(C)c2)ccc1N=Nc1c(S(=O)(=O)O)cc2cc(S(=O)(=O)O)cc(N)c2c1O	.	?	?	25µM*	5.6µM*	7.1µM*	1.5µM*
Cc1ccc(C2OC34CCCCCC3C(C#N)(C(=N)O4)C2(C#N)C#N)cc1 (configuration not stated)	10%	-4	-9%	7.9µM*	12%	?	34%
CCCCC1CN2C(CCC(C)C2c2ccc(Br)cc2)C(=O)O1 (configuration not stated)	.	-4[11.7 µM]	2%[11.7 µM]	.	.	.	.
O=C(O)c1ccc(S(=O)(=O)/N=C2\C=C(Nc3ccccc3F)C(=O)c3ccccc32)cc1	.	-20	?	?	113µM*	142µM*	-44%
CCCCCCn1c(=O)[nH]c2nc3cc(N)c(C)cc3nc2c1=O	-28%	2	-3%	0%	.	.	.
SMILES	RGS12 GoLoco inh	Menin-MLL FL inh	Menin MLL FP TR	CXXC DNA block	MLL CXXC FP-Fl	MLL CXXC FP-TR	MLL CXXC TRF
CC[C@H](C)[C@H](NC(=O)[C@H](Cc1ccc(O)cc1)NC(=O)[C@@H](NC(=O)[C@H](CCCN=C(N)N)NC(=O)[C@@H](N)CC(=O)O)C(C)C)C(=O)N[C@@H](Cc1cnc[nH]1)C(=O)N1CCC[C@H]1C(=O)N[C@@H](Cc1ccccc1)C(=O)N[C@@H](Cc1cnc[nH]1)C(=O)N[C@@H](CC(C)C)C(=O)O	.	-3	15%	.	.	.	.
CC1(C)CC(N2CCN(Cc3ccccc3)CC2)=CC(=[N+]2CCCCC2)C1	25µM*	0	.	-6%	.	.	.
COn1cnnc1-c1ccccc1	8.9µM*	-2	21%	5%	.	.	.
COc1cccc(/C=C2\SC(=S)N(CCCC(=O)Nc3cc(C)on3)C2=O)c1	.	?	?	6%	.	.	.
Cc1[nH]n(-c2ccccc2)c(=O)c1N=Nc1cccc(C(=O)O)c1	.	4	?	?	14µM*	?	34%
Cc1c(N(C)C(=O)c2ccco2)c(=O)n(-c2ccccc2)n1C	-6%	-1	0%	7%	.	.	.
CC/C(=C(/c1ccccc1)c1ccc(OCCN(C)C)cc1)c1ccccc1	0%	0	.	.	.	.	.
O=C(Cn1sc2ccccc2c1=O)NC12CC3CC(CC(C3)C1)C2	28µM*	0	-8%	-28%	.	.	.
CCCC[C@@H]1CN2[C@H](c3ccc(Br)cc3)[C@@H](C)CC[C@H]2C(=O)O1	.	0[11.7 µM]	-7%[11.7 µM]	.	.	.	.
OCc1nnn(-c2ccccc2)c1CO	10%	2	27%	-14%	.	.	.
OC[C@@H]1O[C@@H](O)[C@H](N=Cc2ccc3c(c2)OCO3)[C@@H](O)[C@@H]1O	5%[14.2 µM]	.	.	.	.	.	.
Cc1nc(N=Nc2cc(S(=O)(=O)O)c3cc([N+](=O)[O-])cc(S(=O)(=O)O)c3c2)c(COP(=O)(O)O)c(C=O)c1O	7%	3	?	32µM*	18µM*	36µM*	15µM*
